Source: PubChem BioAssay (National Center for Advancing Translational Sciences (NCATS))
The list is not random: actives were taken first. Their share in the collection is about 1.7%.
GLP1R inv ag: acts as inverse agonist at human GLP-1 receptor | AID 624417 | HEK293 GLP-1R CRE-luciferase, luminescence, 24 h; GLP-1R form is constitutively active | 410,000 compounds, 1.6% hits | Potency, µM (titrated, usually from 38.3 µM), actives largely listed as inhibitors; further: nearly all actives have a fitted effect of over 55% in size
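HEK293 cells stably co-expressing a cAMP-responsive luciferase reporter and constitutively active GLP-1R were seeded, incubated 12 h, then exposed to compounds for 24 h at 37 C. Luminescence was read 12 min after detection reagent; inverse agonists lower signal.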
GLP1R cytotox: cytotoxic in the GLP-1 receptor inverse agonist counter-screen; HEK293 cAMP-luciferase reporter cells, luminescence, 24 h; Potency, µM (titrated, usually from 38.3 µM), actives largely listed as inhibitors; 410,000 compounds, 0.13% hits; AID 624418;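 further: loss of luciferase light is scored as toxicity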
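Quantitative HTS format, 1536 wells, 200 cells/uL seeded. Compounds: 23 nL, 24 h, 37 °C. Detection: luciferase reagent, luminescence at 12 min RT; decreased signal taken as cytotoxic.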
GLP-1R agonist: agonists of human GLP-1 receptor; P43220; HEK293 GLP-1R CRE-luciferase, luminescence, 4-6 h; cells express a hypersensitive GLP-1R form; Potency, µM (doses to about 45.6 µM), most hits filed as activators; 380,000 compounds, 0.007% hits; AID 624172
PTHR1 ag: activates the human parathyroid hormone receptor PTHR1 | Q03431 | HEK293 GP2 PTHR1 cells, GloSensor cAMP luminescence, 1 h | Potency, µM (titrated, usually from 115 µM), usual class: activators | 410,000 compounds, 0.075% hits; further: nearly all actives have a fitted effect of over 55% in size
Target sequence (Q03431 whole entry, looked up): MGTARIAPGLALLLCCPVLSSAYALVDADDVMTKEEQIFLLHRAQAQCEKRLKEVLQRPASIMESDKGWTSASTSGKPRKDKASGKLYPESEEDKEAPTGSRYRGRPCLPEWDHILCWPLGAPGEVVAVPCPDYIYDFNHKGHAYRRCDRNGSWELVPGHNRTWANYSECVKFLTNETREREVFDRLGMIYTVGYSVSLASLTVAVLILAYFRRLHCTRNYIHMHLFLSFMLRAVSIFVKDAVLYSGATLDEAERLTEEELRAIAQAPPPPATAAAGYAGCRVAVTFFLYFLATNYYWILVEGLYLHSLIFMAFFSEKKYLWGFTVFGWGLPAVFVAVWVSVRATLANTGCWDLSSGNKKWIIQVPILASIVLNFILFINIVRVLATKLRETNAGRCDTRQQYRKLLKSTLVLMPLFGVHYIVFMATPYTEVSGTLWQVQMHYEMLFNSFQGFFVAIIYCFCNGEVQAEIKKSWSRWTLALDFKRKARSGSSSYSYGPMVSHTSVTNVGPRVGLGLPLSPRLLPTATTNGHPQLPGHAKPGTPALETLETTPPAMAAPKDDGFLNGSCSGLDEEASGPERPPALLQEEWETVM
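HEK-293-derived GP2 cells expressing PTHR1 and a GloSensor cAMP reporter, 3,000/well, plated overnight, given luciferin plus IBMX (each 0.5 mM as added) for 1 h at 37 °C, then compound for 1 h at 37 °C. Luminescence was read after 15 min at room temperature.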
Numbers stand for hits; 0 = inactive; ? = inconclusive; - = not tested or not shown. The call rests on the fitted dose curve; in most records, active means well fitted curve in the direction sought with a large enough effect; inconclusive means small, poorly fitted or top-dose-only effect, or another doubt; inactive means no such curve, though single readings can be large; an effect the other way counts as inactive or inconclusive.

SMILES	GLP1R inv ag	GLP1R cytotox	GLP-1R agonist	PTHR1 ag
COc1ccc(C2C(C(=O)Nc3ccccc3OC)=C(C)Nc3c(C(=O)Nc4ccccc4)cnn32)c(OC)c1 (stereo not given)	?	0	-	?
CCOC(=O)C1(CCCc2ccccc2)CCN(C(=O)CSC)CC1	?	0	0	0
CCOC(=O)c1nnn(-c2nonc2N)c1COc1cc(C)c(Cl)c(C)c1	8.91µM	0	0	0
CC(C)c1ccc(NC(=O)C2CCN(C(=O)c3ccc(F)cc3)CC2)cc1	?	0	-	0
CCN(CC)CCNC(=O)c1cc2cc(Br)ccc2s1	3.2µM	0	0	0
CCOC(=O)C(C)N1C(=O)S/C(=C/c2cc(C)n(-c3ccncc3)c2C)C1=O (stereo not given)	?	0	0	0
COc1ccc(/C=C\c2onc(C)c2S(=O)(=O)N2CCC(C(=O)Nc3cccc(OC)c3)CC2)cc1	?	0	-	0
CCCCN(CCCC)C(=O)CN(C)S(=O)(=O)c1ccc2c(c1)c(=O)n(C)c(=O)n2C	0	0	0	0
COC(=O)COc1ccc(Oc2nc(NC(C)(C)C)nc(N(C)C)n2)nn1	0	0	-	0
Cc1ccc(N/N=C2\CCS(=O)(=O)c3sccc32)cc1	3.98µM	0	0	0
COc1ccc(-c2n(CC(=O)OC3CC(C)CCC3C(C)C)c3ccccc3[n+]2C)cc1 (stereo not given)	7.1µM	?	0	0
CCOC(=O)C1(Cc2cccc(OC)c2)CCN(Cc2cccc3c2OCO3)CC1	10µM	0	0	0
COc1cc([N+](=O)[O-])ccc1NC(=O)N1CCC2(CC1)Nc1cc(F)ccc1-n1cccc12	11µM	0	-	0
FC(F)(F)c1nc2ccccc2nc1N/N=C\c1ccccc1	?	8.91µM	0	0
Cc1cccc(OCCCCn2c(C3CC(=O)N(c4ccc(C)cc4C)C3)nc3ccccc32)c1 (stereo not given)	13µM	0	-	0
COc1ccc2c(c1)c1c(c(=O)n(-c3cccc(Cl)c3)c(=O)n1CC(=O)N1CCCC1)n2C	0	0	0	0
COc1ccc(-c2cc3ccc(O)c(CN4CCC(C)CC4)c3oc2=O)cc1	0	0	-	0
Cc1ccc(C(=O)NCCSc2c(C)[nH]c3ccccc23)cc1[N+](=O)[O-]	10µM	0	0	0
CCN(C(=O)Cn1cnc2onc(-c3ccc(F)cc3)c2c1=O)c1cc(C)ccc1C	0	0	0	0
C/C(=N\NC(=O)CN1CCCCC1)c1ccccc1O	?	0	0	0
Cc1ccc2nc(COc3ccccc3NC(=O)c3ccccc3F)cc(=O)n2c1	0	0	-	0
Cc1ccc(C)c(S(=O)(=O)/N=C(/Nc2ccccc2)c2ccccc2)c1	10µM	0	0	0
O=C(c1ccccc1)c1ccc(N2CCN(C(=O)c3cccc(F)c3F)CC2)c(F)c1	10µM	0	0	0
CCc1ccc(NC(=O)c2ccc(F)c(S(=O)(=O)NC3CCCCCC3)c2)cc1	?	0	-	0
CCCn1c2ccccc2c2cnn(CC(=O)NCCCN(Cc3ccccc3)C(C)C)c(=O)c21	?	?	-	0
SMILES	GLP1R inv ag	GLP1R cytotox	GLP-1R agonist	PTHR1 ag
COc1cccc(NC(=O)C2CCCN(c3nnc(-n4c(C)ccc4C)s3)C2)c1 (stereo not given)	0	0	-	0
CCCNS(=O)(=O)c1ccc(Oc2ncc(C(F)(F)F)cc2Cl)cc1	11µM	0	0	0
COc1ccc(C(=O)Nc2cc(C)on2)c(OC)c1	0	0	0	0
Cc1ccc(C)c(N2CCN(C(=O)c3ccc(CS(=O)Cc4ccc(Cl)cc4)o3)CC2)c1 (stereo not given)	10µM	0	0	0
O=C(O)COc1ccccc1/C=N/NC(=O)c1cc2ccccc2cc1O	0	0	0	25µM
Cc1ccc(-n2nnnc2SCC(=O)NC2CCCc3ccccc32)c(C)c1 (stereo not given)	10µM	0	0	0
COc1ccc(/C(C)=N/NC(=S)NCc2ccco2)cc1	11µM	?	0	0
CCN(CC)CCN1C(=O)c2ccccc2NC1c1ccc(F)cc1 (stereo not given)	0	0	0	0
Cc1cccc(CSc2cn(CC(=O)N3CCCC3)c3ccccc23)c1	?	0	-	0
N#CC1(Cc2ccccc2)c2ccccc2C=CN1C(=O)c1ccccc1 (stereo not given)	8.9µM	0	0	0
CCOC(=O)c1ccc(NC2=CC(c3ccc(O)c(OCC)c3)N(c3ccc(C(=O)OCC)cc3)C2=O)cc1 (stereo not given)	0	0	0	0
